GC-B act: human GC-B receptor activators, primary screen, HEK293 GC-B cells, cGMP TR-FRET, EC30 CNP. 370,000 compounds, 0.11% hits. activation, % at 10 µM. 0% at EC30 CNP, 100% saturating CNP. Atrial natriuretic peptide receptor 2 (Homo sapiens), P20594;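 active = activation at 10 µM reaching about 35% in either raw or pattern-adjusted values, limit read from the data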
ADAM17 inh: ADAM17 inhibitors, primary screen, biochemical, QFRET; Disintegrin and metalloproteinase domain-containing protein 17 (Homo sapiens), P78536; 370,000 compounds, 0.83% hits; recombinant ADAM17, EDANS/DABCYL FRET peptide cleavage; inhibition, % at 6.95 µM; AID 720648, 2013;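 active = inhibition above the mean of compounds lying between control limits plus 3 SD, set per campaign, cut at about 8.5% in these data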;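 also: 0% = DMSO-only wells as the low control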
FAS TE block: FAS thioesterase domain inhibitors, primary screen, biochemical, fluorescence intensity, uHTS; recombinant FAS-TE, OMFH fluorogenic substrate, fluorescence endpoint; Fatty acid synthase (Homo sapiens), P49327; inhibition, % at 15 µM; AID 602261, 2012; 360,000 compounds, 0.67% hits;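 active = compounds whose normalised, plate-corrected inhibition of enzyme fluorescence in the single-dose primary screen is 50% or more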;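 also: 0% = DMSO with enzyme and 100% = substrate without enzyme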
ADAM10 inh: human ADAM10 inhibitors, primary screen, biochemical, QFRET, HTS | 370,000 compounds, 0.62% hits | recombinant ADAM10, EDANS/DABCYL FRET peptide cleavage, 3 h | inhibition, % at 7 µM | AID 720582, 2013;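 active = inhibition above a per-campaign cutoff equal to the mean of compounds falling between control-based bounds plus 3 SD, cut at about 20% in these data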;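 also: 0% = DMSO wells while the 100% control is not disclosed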
Target sequence (O14672 214-748 limits assumed): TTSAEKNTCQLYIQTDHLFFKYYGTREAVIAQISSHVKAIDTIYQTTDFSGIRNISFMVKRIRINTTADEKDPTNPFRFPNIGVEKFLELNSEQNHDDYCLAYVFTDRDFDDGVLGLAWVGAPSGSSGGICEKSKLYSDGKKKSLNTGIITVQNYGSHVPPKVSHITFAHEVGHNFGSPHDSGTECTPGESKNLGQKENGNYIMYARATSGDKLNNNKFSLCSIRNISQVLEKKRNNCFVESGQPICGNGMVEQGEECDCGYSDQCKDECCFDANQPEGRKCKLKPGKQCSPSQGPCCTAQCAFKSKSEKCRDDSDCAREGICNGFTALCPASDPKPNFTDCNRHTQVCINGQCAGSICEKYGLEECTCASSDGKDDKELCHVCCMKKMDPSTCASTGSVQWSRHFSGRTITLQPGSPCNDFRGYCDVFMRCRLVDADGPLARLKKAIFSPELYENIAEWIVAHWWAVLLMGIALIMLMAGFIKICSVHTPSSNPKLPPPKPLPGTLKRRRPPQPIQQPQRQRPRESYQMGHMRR
NPR1 activator: GC-A stimulated cGMP production enhancers – HEK293 GC-A cells, cGMP TR-FRET, EC30 ANP, primary screen; Atrial natriuretic peptide receptor 1 (Homo sapiens), P16066; 0% at EC30 ANP, 100% saturating ANP; activation, % at 10 µM; 370,000 compounds, 0.14% hits; in the data active = activation above about 40%
FAS-TE inh conf: FAS thioesterase domain inhibitors, confirmation, biochemical, fluorescence intensity, single concentration. inhibition, % at 15 µM. shares compounds with FAS TE block. recombinant FAS-TE, OMFH fluorogenic substrate. 2,300 compounds, 45% hits;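 active = compounds inhibiting the enzyme by at least 50% at 15 µM in any one of the replicates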;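 also: 0% = enzyme with DMSO only and 100% = wells lacking enzyme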
Starred values were filed as active, the others as inactive. Shown are actives, neighbours in structure and some others; about 2% of the full set was active somewhere.

What do the screens show for `C/C(=N\NS(=O)(=O)c1ccc(Cl)c([N+](=O)[O-])c1)c1cc2ccccc2o1`?
GC-B act: 6; ADAM17 inh: 0; FAS TE block: 54*; ADAM10 inh: 2; NPR1 activator: -1; FAS-TE inh conf: 59*

How did COc1ccccc1NC(=O)c1nc(S(=O)(=O)Cc2ccccc2)ncc1Cl do in these assays?
GC-B act: 2; ADAM17 inh: -4; FAS TE block: 55*; ADAM10 inh: -4; NPR1 activator: 27; FAS-TE inh conf: 19

How did CCc1ccc(NC(=O)C(C)OC(=O)c2cccc(S(=O)(=O)N3CCc4ccccc4C3)c2)cc1 (centres undefined) do in these assays?
GC-B act: 4; ADAM17 inh: -3; FAS TE block: 52*; ADAM10 inh: -2; NPR1 activator: 0; FAS-TE inh conf: 20

What do the screens show for `N#CC1(NC(=O)COC(=O)c2cc([N+](=O)[O-])ccc2N2CCOCC2)CCCCC1`?
GC-B act: 0; ADAM17 inh: 0; FAS TE block: 68*; ADAM10 inh: 5; NPR1 activator: 1; FAS-TE inh conf: 80*

How did COc1ccc([N+](=O)[O-])cc1NC(=O)Nc1ccccc1 do in these assays?
GC-B act: 0; ADAM17 inh: -1; FAS TE block: 58*; ADAM10 inh: -3; NPR1 activator: 0; FAS-TE inh conf: 62*

Results for COc1cccc(CNC(=O)[C@H]2CCCN2C(=O)[C@H]2CCCN2C(=O)c2ccc(Cl)cc2)c1 ?
GC-B act: -1; ADAM17 inh: 0; ADAM10 inh: 0; NPR1 activator: -2

How did O=C(Nc1ncc(S(=O)(=O)c2ccc([N+](=O)[O-])cc2)s1)c1cccc2ccccc12 do in these assays?
GC-B act: 4; ADAM17 inh: 3; FAS TE block: 56*; ADAM10 inh: -7; NPR1 activator: 1; FAS-TE inh conf: 7

How did N#C/C(=C\c1ccccc1[N+](=O)[O-])C(=O)NCc1ccccc1 do in these assays?
GC-B act: -1; ADAM17 inh: -6; FAS TE block: 37; ADAM10 inh: -7; NPR1 activator: 1

What do the screens show for `Cc1ccc(CNC(=O)O[C@H]2CC[C@@]34CCCN3C(=O)CCC[C@H]4[C@H]2C)o1`?
GC-B act: -6; ADAM17 inh: -7; ADAM10 inh: -7; NPR1 activator: 0

Results for CN1Cc2nnn(Cc3ccccc3)c2-c2cc(F)ccc2S1(=O)=O ?
GC-B act: -1; ADAM17 inh: -4; ADAM10 inh: 0; NPR1 activator: -3

How did CC(OC(=O)c1ccc(Cl)c([N+](=O)[O-])c1)C(=O)N1CCN(Cc2ccccc2)CC1 (centres undefined) do in these assays?
GC-B act: 1; ADAM17 inh: -3; FAS TE block: 73*; ADAM10 inh: 1; NPR1 activator: -1; FAS-TE inh conf: 54*

Results for COc1cc2c(cc1OC)C(=O)N1[C@H]3c4cc(C)ccc4OC[C@@H]3[C@H](c3ccccc3)[C@]1(C)C(=O)N2 ?
GC-B act: 4; ADAM17 inh: 2; FAS TE block: 64*; ADAM10 inh: 5; NPR1 activator: -2; FAS-TE inh conf: 24

How did O=C(NC(=S)Nc1ccccc1)c1cc([N+](=O)[O-])ccc1N1CCOCC1 do in these assays?
GC-B act: 7; ADAM17 inh: -1; FAS TE block: 58*; ADAM10 inh: -3; NPR1 activator: 5; FAS-TE inh conf: 51*

How did CCOC(=O)c1cc2c(=O)n3ccccc3nc2n(C(C)C)c1=NC(=O)c1c(-c2c(F)cccc2Cl)noc1C do in these assays?
GC-B act: 3; ADAM17 inh: -91; FAS TE block: 94*; ADAM10 inh: -299; NPR1 activator: 4; FAS-TE inh conf: 4

Results for CC(C)c1ccccc1NC(=O)COC(=O)c1cc([N+](=O)[O-])ccc1N1CCOCC1 ?
GC-B act: -2; ADAM17 inh: 2; FAS TE block: 74*; ADAM10 inh: 6; NPR1 activator: 2; FAS-TE inh conf: 65*

Results for COC(=O)c1ccc(Nc2nnc(-c3ccc(C)c(S(=O)(=O)NCC4CCCO4)c3)c3ccccc23)cc1 (centres undefined) ?
GC-B act: 0; ADAM17 inh: -5; FAS TE block: 67*; ADAM10 inh: -17; NPR1 activator: 4; FAS-TE inh conf: 21

How did C#CCNC(=O)C[C@@H]1C(=O)N2CCCC3=C2[C@@]1(C(=O)OCC)CCC3 do in these assays?
GC-B act: -2; ADAM17 inh: -9; ADAM10 inh: -11; NPR1 activator: 4

What do the screens show for `Cc1ccc(C(=O)Nc2cccc(C(=O)O)c2)cc1S(=O)(=O)N1CCOCC1`?
GC-B act: 0; ADAM17 inh: -4; FAS TE block: -3; ADAM10 inh: -5; NPR1 activator: 3

How did Cc1ccc(NC(=O)CCNS(=O)(=O)c2cc(Br)cnc2N)cc1Cl do in these assays?
GC-B act: -10; ADAM17 inh: -2; FAS TE block: 63*; ADAM10 inh: -9; NPR1 activator: -10; FAS-TE inh conf: 44*

What do the screens show for `O=S(=O)(/N=C(/Sc1ccccc1)c1ccccc1)c1ccccc1`?
GC-B act: 5; ADAM17 inh: -2; FAS TE block: 57*; ADAM10 inh: -3; NPR1 activator: 10; FAS-TE inh conf: 32

Results for COc1cc(NC(=O)C2CCCN(S(=O)(=O)c3ccccc3[N+](=O)[O-])C2)cc(OC)c1 (centres undefined) ?
GC-B act: -4; ADAM17 inh: 2; ADAM10 inh: -2; NPR1 activator: -8

What do the screens show for `CCc1cc2c(nc1CC)CCCN2S(=O)(=O)c1ccc(F)cc1`?
GC-B act: -3; ADAM17 inh: 0; ADAM10 inh: -3; NPR1 activator: 2

How did CCN1C(=O)CS/C1=N\S(=O)(=O)c1ccc(Cl)cc1 do in these assays?
GC-B act: -6; ADAM17 inh: 0; FAS TE block: -2; ADAM10 inh: 6; NPR1 activator: 1

Screening data as filed in PubChem BioAssay.
